According to PubChem BioAssay (Tox21):
A number with no mark means an inactive call. Entries that show only a call come without a potency. The source made the active and inactive calls. Calls follow the shape of the full dose curve.
Potency is read from the fitted curve at half-maximal effect.

Each compound was assayed against Gonadotropin-releasing hormone receptor (Homo sapiens) (UniProt P30968) (assay: Human gonadotropin-releasing hormone receptor (GnRHR) small molecule agonists, calcium flux assay in GnRHR-HEK293 cells (AID 1920063; also: nearly all actives have a fitted effect of over 35% in size)). Conditions: calcium flux fluorescence, agonist mode; series mostly up to 57.6 µM.
Sequence of Gonadotropin-releasing hormone receptor (Homo sapiens) (P30968 whole entry, looked up): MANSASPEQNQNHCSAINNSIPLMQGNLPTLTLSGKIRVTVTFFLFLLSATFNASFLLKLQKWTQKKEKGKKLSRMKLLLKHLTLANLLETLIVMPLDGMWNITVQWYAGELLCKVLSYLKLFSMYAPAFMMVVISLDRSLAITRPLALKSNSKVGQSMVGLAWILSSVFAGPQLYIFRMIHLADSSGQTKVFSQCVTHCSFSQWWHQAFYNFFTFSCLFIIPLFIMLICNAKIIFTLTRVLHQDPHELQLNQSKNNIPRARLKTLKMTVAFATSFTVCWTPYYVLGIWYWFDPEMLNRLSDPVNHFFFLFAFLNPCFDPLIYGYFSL
Source text: National Center for Advancing Translational Sciences [NCATS]
Division of Preclinical Innovation [DPI]
U.S. Environmental Protection Agency [EPA]
National Institutes of Environmental Health Sciences [NIEHS]
National Toxicology Program [NTP]
U.S. Food and Drug Administration [FDA]
Gonadotropin-releasing hormone receptor (GnRHR) is a G-protein-coupled receptor (GPCR) and acts (through phospholipase C) to increase intracellular inositol trisphosphate and then release intracellular calcium stores. Cell-based GnRHR-Hek293 calcium influx assay is using HEK293 cells that have been genetically engineered to express the human GnRHR, which activity can be measured by calcium signaling. A compound/drug can activate (agonist) GnRHR that can be monitored by levels of intracellular calcium.
GnRHR-HEK293 cells developed by Codex Corp contain human GnRHR reporter gene, which was stably integrated into HEK 293 cells. The compound activation can be detected by fluorescence intensity via calcium flux assay. This cell line has been used to screen the Tox21 10K compound library to identify GnRHR agonists.
GnRHR-Hek293 cells were dispensed at 1500cells/4uL/well in 1536-well black wall/clear bottom plates using a multidrop dispenser. After the assay plates were incubated at a 37 C/5% CO2 incubator for 18 hours, 4 uL of Calcium Dye Solution was added to each well. The plates were incubated at 37 C for 1 hour. For agonist mode, 23 nL of compounds dissolved in DMSO, positive controls or DMSO only was transferred to the assay plate by a pin tool station. The fluorescence intensity in the plates was measured using FDSS 7000EX kinetic plate reader with a filter set of Ex/Em=480/540 for 3 min at 1 sec intervals. Each test compound was measured at 15 concentrations and in triplicates.
For `ClCC(Cl)Cl`, the Potency was “inactive”.
For `N#CC(CCc1ccc(Cl)cc1)(Cn1cncn1)c1ccccc1` (stereo not given), the Potency was “inactive”.
`CCCCCCCCP(=O)(O)O` was tested, and the Potency was “inactive”.
With `c1ccc2c(c1)OCC(C1=NCCN1)O2` (stereo not given) the Potency was “inactive”.
In the case of `C[N+](C)(C)CC1CO1` (stereo not given), the Potency is reported as “inactive”.
In the case of `C=CC(=O)OCC(C)O` (stereo not given), the Potency is reported as “inactive”.
In the case of `COc1ccc(OC)c(CC(C)N)c1` (stereo not given), the Potency is reported as “inactive”.
For `N#Cc1c[nH]cc1-c1cccc2c1OC(F)(F)O2`, the Potency was “inactive”.
For `CC(C)N(C(=O)SC/C(Cl)=C/Cl)C(C)C`, the Potency was “inactive”.
With `CC(C)(CCl)C(=O)Cl` the Potency was “inactive”.
With `CO/N=C(\C(=O)OC)c1ccccc1CO/N=C(\C)c1cccc(C(F)(F)F)c1` the Potency was “inactive”.
For `Fc1cccc(Cl)c1CCl`, the Potency was “inactive”.
In the case of `O=C(O)C(O)C(O)C(=O)O` (stereo not given), the Potency is reported as “inactive”.
In the case of `CCOP(=S)(OCC)Oc1cc(-c2ccccc2)on1`, the Potency is reported as “inactive”.
In the case of `C[C@@H](N)[C@@H](O)c1ccccc1`, the Potency is reported as “inactive”.
For `Cc1ncc(C[n+]2csc(CCO)c2C)c(N)n1`, the Potency was “inactive”.
`Clc1cc2c(cc1Cl)Oc1cc(Cl)c(Cl)cc1O2` was tested, and the activity change was 1.13% [at 0.217 µM, stronger effect = higher value].
`O=C(C(Cl)(Cl)Cl)C(Cl)(Cl)Cl` was tested, and the Potency was “inactive”.
In the case of `CN1C(=O)C(O)N=C(c2ccccc2)c2cc(Cl)ccc21` (stereo not given), the Potency is reported as “inactive”.
With `CC[C@@H](CO)NC(=O)[C@@H]1C=C2c3cccc4[nH]cc(c34)C[C@H]2N(C)C1` the Potency was “inactive”.
With `O=[N+]([O-])c1ccc(CCl)cc1` the Potency was “inactive”.
`O=CC(Br)(Br)Br` was tested, and the Potency was “inactive”.
With `CCC1(c2ccccc2)C(=O)NC(=O)NC1=O` the Potency was “inactive”.
With `CCOP(=S)(OCC)Oc1ccc(S(C)=O)cc1` (stereo not given) the Potency was “inactive”.
In the case of `CCC1(C2=NCCN2)Cc2ccccc2O1` (stereo not given), the Potency is reported as “inactive”.
In the case of `CC(C)(C#N)C(C)(C)C#N`, the Potency is reported as “inactive”.
With `O=C(O)c1cc(I)cc(I)c1I` the Potency was “inactive”.
In the case of `CC1=C(C(=O)O)N2C(=O)[C@@H](N)[C@H]2SC1`, the activity change is reported as 0.673% [at 11.8 µM, stronger effect = higher value].
`NC(=O)CS(=O)C(c1ccccc1)c1ccccc1` (stereo not given) was tested, and the Potency was “inactive”.
`CC(=O)[O][Sn]([c]1ccccc1)([c]1ccccc1)[c]1ccccc1` was tested, and the Potency was 17.4 µM (active).
For `Cc1ccc2nc3sc(=O)sc3nc2c1`, the activity change was -0.0057% [at 11.8 µM, stronger effect = higher value].
With `N#Cc1c(-c2ccc(Cl)cc2)[nH]c(C(F)(F)F)c1Br` the Potency was “inactive”.
In the case of `Cc1nnc(-c2ccccc2)c(=O)n1N`, the Potency is reported as “inactive”.
With `CC(C)OC(=O)C(O)(c1ccc(Cl)cc1)c1ccc(Cl)cc1` the Potency was “inactive”.
For `Oc1cc(Cl)cc(Cl)c1`, the Potency was “inactive”.
`COC(=O)/C=C(\C)OP(=O)(OC)OC` was tested, and the Potency was “inactive”.
`Cn1c(CCCC(=O)O)nc2cc(N(CCCl)CCCl)ccc21` was tested, and the Potency was “inactive”.
With `CC(C)[C@@H](Nc1ccc(C(F)(F)F)cc1Cl)C(=O)OC(C#N)c1cccc(Oc2ccccc2)c1` (stereo not given in full) the Potency was “inactive”.
In the case of `CCNS(=O)(=O)C(F)(F)C(F)(F)C(F)(F)C(F)(F)C(F)(F)C(F)(F)C(F)(F)C(F)(F)F`, the Potency is reported as “inactive”.
With `C[C@]12C=CC(=O)C=C1CC[C@@H]1[C@@H]2CC[C@@]2(C)[C@H]1CC[C@]2(C)O` the Potency was “inactive”.
